Sampled rows, rich in hits. Any-hit rate of the full collection: about 3.2%.
AMA1-RON2 inh: qHTS for Inhibitors of AMA1-RON; Towards Development of Antimalarial Drug Lead: Primary Screen; AlphaScreen AMA1-biotinylated RON2 peptide binding; AID 720542, 2013; Potency, µM (series often up to 58.2 µM), inactives show top-dose activity change, negative = inhibition, hits mostly inhibitors; 360,000 compounds, 0.2% hits;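 note: 0% = vehicle wells and -100% = peptide control; nearly all actives have a fitted effect of over 45% in size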
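AMA1 (3D7) with his tag at 25 nM final met compounds first, then biotinylated RON2 peptide at 25 nM; detection used donor plus acceptor beads, 10 µg/mL apiece, read by AlphaScreen after 30 min at room temperature.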
Sm TGR block: qHTS Assay for the Inhibitors of Schistosoma Mansoni Peroxiredoxins; 360,000 compounds, 3% hits; purified TGR, DTNB reduction, TNB absorbance 405 nm; Schistosoma mansoni thioredoxin glutathione reductase (TGR), Q962Y6; Potency, µM (doses to about 114 µM), for inactives: at the highest dose activity change, negative = inhibition, most hits filed as inhibitors; note: nearly all actives have a fitted effect of over 60% in size
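TGR 20 nM + NADPH 100 uM (dispensed conc.), cpd preinc 15 min RT; start with NADPH (500 uM addition) then DTNB (15 mM addition). Kinetic TNB absorbance, 405 nm filter. Four-parameter Hill fit across titration.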
LmPK inhibitor: qHTS Assay for Inhibitors of Leishmania Mexicana Pyruvate Kinase (LmPK). Q27686. AID 1721, 2009. 290,000 compounds, 0.37% hits. Potency, µM (top dose mostly 57.5 µM), without a hit: top-dose activity change, negative = inhibition, usual class: inhibitors. purified LmPK, Kinase-Glo ATP luminescence, 1 h
Target sequence (Q27686 whole entry, looked up): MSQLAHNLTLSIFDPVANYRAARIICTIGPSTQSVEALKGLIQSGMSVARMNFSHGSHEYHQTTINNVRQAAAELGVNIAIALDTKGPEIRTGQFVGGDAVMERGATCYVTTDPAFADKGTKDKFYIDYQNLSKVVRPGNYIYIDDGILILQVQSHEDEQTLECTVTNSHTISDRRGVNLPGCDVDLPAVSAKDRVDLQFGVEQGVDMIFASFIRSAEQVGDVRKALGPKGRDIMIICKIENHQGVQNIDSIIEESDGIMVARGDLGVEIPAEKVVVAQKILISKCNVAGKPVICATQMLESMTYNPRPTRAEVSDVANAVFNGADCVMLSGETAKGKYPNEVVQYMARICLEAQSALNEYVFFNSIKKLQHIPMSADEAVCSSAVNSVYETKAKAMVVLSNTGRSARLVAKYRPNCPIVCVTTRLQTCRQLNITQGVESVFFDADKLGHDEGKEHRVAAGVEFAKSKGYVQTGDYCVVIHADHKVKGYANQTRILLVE
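Purified LmPK (0.1 nM) with 0.5 mM PEP and 0.1 mM ADP in imidazole buffer pH 7.2 with MgCl2/KCl, 1 h at room temperature. ATP formed was read by luciferase luminescence and normalized to no-enzyme and uninhibited controls.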
TbPYK inhibitor: qHTS of Trypanosoma Brucei Inhibitors. pyruvate kinase (Trypanosoma brucei), Q57TT1. TbPYK enzyme, Kinase-Glo Plus ATP luminescence, 45 min. Potency, µM (doses to about 76.8 µM), without a hit: top-dose activity, negative = inhibition, hits mostly inhibitors. 410,000 compounds, 0.12% hits. AID 624173, 2012; note: nearly all actives have a fitted effect of over 50% in size
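T. brucei PYK with substrate was exposed to pin-transferred compounds across a concentration series, then started with 130 uM ADP (final). After 45 min at room temperature, Kinase-Glo Plus luminescence was read, normalized and curve-fitted.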
RE007 growth inh: qHTS Assay for Inhibitors of the HIV-1 protein Vpr; S. pombe RE007 Vpr strain, BacTiter-Glo ATP luminescence, 24 h; Potency, µM (doses to about 92.2 µM), for inactives: at the highest dose activity change, negative = less growth, most hits filed as inhibitors; 360,000 compounds, 0.21% hits; AID 651644, 2012; active = well fitted falling curve with a large enough effect; inconclusive = small, poorly fitted or top-dose-only effect; inactive = no such curve, though single readings can be large or run the other way; note: nearly all actives have a fitted effect of over 50% in size
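Fission yeast strain RE007, carrying one chromosomally integrated HIV-1 vpr copy, was seeded at OD 0.01 in PMG+AL medium with 23 nL pinned compound. After 24 h at 30 °C and 99% humidity, viability was read by BacTiter-Glo luminescence.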
* hit, by the source's call; ? = inconclusive; . = no result shown; [ ] = remark or other dose. Unless noted, calls come from the whole dose curve; as a rule, active = well fitted curve in the direction sought with a large enough effect; inconclusive = small, poorly fitted or top-dose-only effect, or another doubt; inactive = no such curve, though single readings can be large; an effect the other way counts as inactive or inconclusive. Unless noted, % is set by controls: 0 for no effect and ±100 for the full control effect; potency is the fitted concentration of half-maximal effect.

SMILES	AMA1-RON2 inh	Sm TGR block	LmPK inhibitor	TbPYK inhibitor	RE007 growth inh
Cn1cnc2c(=O)oc3ccc(S(=O)(=O)N4CCN(c5cccc(Cl)c5)CC4)cc3c21	.	1%	.	-2%	.
CCOC(=O)C1=C(C)OC(N)=C(C#N)C1c1cc2ccccc2nc1N1CCCCC1 (centres undefined)	1%	-1%	1%	10%	-5%
Oc1c(C(c2ccccc2Cl)N2CCCC2)sc2nc(-c3ccco3)nn12 (centres undefined)	.	54%	.	-10%	.
O=C(CCSCc1cccc(Cl)c1)N1CCN(c2ccc(Cl)cc2)CC1	.	18%	.	-5%	.
Oc1cc(-n2cccn2)c(O)cc1-n1cccn1	67%	3.5µM*	-7%	-27%	.
CCc1nnc(N/N=C/c2cc(Br)c(O)cc2O)n1N	21%	35µM*	-4%	3%	-22%
CCOC(=O)c1[nH]cnc1N=Nc1c(O)ccc2ccccc12	29%	-12%	?	-7%	-18%
CCc1ccccc1NC(=O)CN1C(=O)c2cccnc2Oc2ccc(Cl)cc21	.	-18%	.	-9%[15.4 µM]	.
CCOC(=O)c1c(COC(=O)c2ccco2)nc2ccccc2[n+]1[O-]	-5%	?	-1%	-5%	-5%
Nc1c(C(=O)O)ccc2c1C(=O)c1ccccc1C2=O	-20%	-2%	-23%	-5%	?
CN1OC[C@@H]2CN(Cc3ccc(Cl)cc3)[C@H](c3ccc(N4CCCCC4)cc3)C[C@@H]21	16µM*	.	.	4%	-17%
CCCCN1CC(c2nc3ccccc3n2CCCCOc2ccc(C)c(C)c2)CC1=O (centres undefined)	.	1%	.	0%	.
CCS(=O)(=O)c1ncc(Cl)c(C(=O)NCc2ccc(OC)cc2)n1	.	10µM*	.	4%	.
CNC(=S)N1CCn2cccc2C1c1ccc(F)cc1 (centres undefined)	-5%	35µM*	0%	-7%	6%
c1ccc(-c2nnc(-c3ccco3)o2)cc1	-9%	5%	?	-6%	0%
S=c1[nH]nc(CCc2ccccc2)n1Cc1ccccc1	83%	-1%	8.9µM*	4µM*	0%
COc1ccc(N2CCN(C(=O)c3nc(-c4ccc(Cl)cc4)n4c3CCCCC4)CC2)cc1	.	3%	.	12%	.
O=C(CSc1nnc(-c2ccncc2)n1Cc1ccco1)N1c2ccccc2Sc2ccc(Cl)cc21	4%	45µM*	2%	-7%	-17%
C/C(CCc1oc2ccccc2c1-c1ccc(C)o1)=N/O	-20%	20µM*	-4%	-12%	-20%
COC(=O)C1C(c2ccc(OC)c(OC)c2)NC(c2ccc(OC)c(OC)c2)C(C(=O)OC)S1(=O)=O (centres undefined)	-9%	20µM*	1%	-8%	-3%
Cc1ccc(C(=O)NCC(c2cccs2)S(=O)(=O)c2cccs2)cc1 (centres undefined)	.	?	.	0%	.
Cc1cccc2c1-c1sc(C(=O)N3CCN(c4ccccc4)CC3)cc1CO2	.	5%	.	4%	.
Cn1c(Cc2ccc3c(c2)OCO3)nnc1SCC(=O)N1CCc2ccccc2C1	9%	45µM*	7%	-17%	17%
CCOc1ccccc1CNC(=O)C1CCN(Cc2cc3ccccc3n2Cc2ccccc2)CC1	.	13%	.	-7%	.
Cc1ccc2c(c1)C(=C(C#N)C#N)C(=O)N2CCN1CCOCC1	7%	3.2µM*	-4%	1%	-9%
Cc1nn(C)c(C(=O)NC(=S)Nc2ccccc2Br)c1Cl	75%	-6%	-9%	0%	-7%
